In the library only some 7.5% were active in any assay of this set; here they are far more common.
ELG1 genotoxic – induces genotoxicity in HEK293T cells with luciferase-tagged ELG1 | HEK293T ELG1-luciferase reporter, luminescence, 16 h | Potency, µM (series often up to 46 µM), most hits filed as activators | actives 1.3% (n = 330,000) | AID 504466; note: nearly all actives have a fitted effect of over 60% in size
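Quantitative HTS format in 1536-well plates. HEK293T ELG1-luciferase reporter cells receive test compound and are incubated 16 hr at 37 °C, 5% CO2; ONE-Glo added, 30 min room temperature, then luminescence read.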
Rab9 prom act – activators of Rab9 promoter; Huh7 Rab9 promoter-luciferase reporter, luminescence, 24 h; Potency, µM (top dose mostly 9.22 µM), actives largely listed as activators; actives 2.8% (n = 320,000); note: nearly all actives have a fitted effect of over 60% in size
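Luciferase signal after 10 min detection reagent at ambient indicates Rab9 promoter upregulation; stably transfected Huh7 cells were treated 24 h with compound in DMSO at 37 °C, 5% CO2.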
NPC1 promoter act – NPC1 promoter activation | actives 2.4% (n = 320,000) | Potency, µM (series often up to 9.22 µM), hits mostly activators | AID 485313 | Huh7 NPC1 promoter luciferase reporter, 24 h; note: nearly all actives have a fitted effect of over 60% in size
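Huh7 cells stably carrying NPC1 promoter–luciferase, plated in Opti-MEM with 10% FBS for 2 h, were exposed to compound in DMSO for 24 h at 37 °C; luciferase reagent was added for 10 min and luminescence read.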
SMN2 splice up – increases expression of the SMN2 splice variant. HEK293 SMN2-luciferase splicing reporter, luminescence, 30-36 h. Potency, µM (top dose mostly 46.1 µM), usual class: activators. actives 2.8% (n = 210,000). AID 1458; note: nearly all actives have a fitted effect of over 55% in size
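qHTS luciferase splicing reporter: luminescence rises when SMN2 exon 7 is included in transfected HEK293 cells. Compound exposure lasted 30-36 h at 37C, with 4.5 mM final sodium butyrate as control, followed by a ONE-Glo read.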
KinaseGlo FLuc – Kinase-Glo luciferase inhibition (counter-screen). Q27757. Kinase-Glo luciferase, ATP luminescence, 8 min. Potency, µM (highest dose often 38.3 µM), hits mostly inhibitors. actives 0.28% (n = 200,000); note: nearly all actives have a fitted effect of over 60% in size
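Light output from Kinase-Glo luciferase with luciferin and 10 uM ATP in 50 mM imidazole pH 7.2, KCl, MgCl2, Tween 20, BSA; compound pin-delivered, 8-min ambient incubation, then luminescence read.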
FLuc counter – firefly luciferase modulation, counter-screen for miR-21 project. P08659. purified FLuc, Km substrates, luminescence inhibition. Potency, µM (top dose mostly 57.5 µM), usual class: inhibitors. actives 6.9% (n = 360,000). AID 588342; note: nearly all actives have a fitted effect of over 55% in size
Target sequence (P08659 whole entry, looked up): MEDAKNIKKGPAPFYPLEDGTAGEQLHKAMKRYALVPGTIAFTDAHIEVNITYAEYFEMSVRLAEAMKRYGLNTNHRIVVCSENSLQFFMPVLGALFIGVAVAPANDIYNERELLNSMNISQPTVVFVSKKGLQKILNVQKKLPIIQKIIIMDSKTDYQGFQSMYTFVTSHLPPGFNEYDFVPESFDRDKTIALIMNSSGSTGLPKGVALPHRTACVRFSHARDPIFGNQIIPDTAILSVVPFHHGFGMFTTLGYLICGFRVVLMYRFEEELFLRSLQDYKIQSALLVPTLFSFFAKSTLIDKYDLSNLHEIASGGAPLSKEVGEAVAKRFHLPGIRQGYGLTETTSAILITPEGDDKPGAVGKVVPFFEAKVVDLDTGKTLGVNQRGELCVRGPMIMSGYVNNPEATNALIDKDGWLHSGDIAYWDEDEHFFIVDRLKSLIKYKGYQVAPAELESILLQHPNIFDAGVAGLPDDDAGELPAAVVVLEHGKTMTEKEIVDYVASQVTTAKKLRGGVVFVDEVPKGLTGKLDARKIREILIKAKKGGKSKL
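Purified P. pyralis luciferase, 10 nM final, with Km-level 10 uM D-luciferin and 10 uM ATP in 50 mM Tris acetate pH 7.5, 10 mM Mg acetate, 0.01% Tween-20, 0.05% BSA; 6-point qHTS titration about 60 µM downward; luminescence read.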
Of the large screens only hits and unclear results are named; the others gave an inactive call. Calls come from the whole dose curve; as a rule, active = well fitted curve in the direction sought with a large enough effect; inconclusive = small, poorly fitted or top-dose-only effect, or another doubt; inactive = no such curve, though single readings can be large; an effect the other way counts as inactive or inconclusive.

O=C(C1CCN(S(=O)(=O)c2cccc3nonc23)CC1)N1CCN(c2ccc(F)cc2)CC1	none (no result: ELG1 genotoxic, Rab9 prom act, NPC1 promoter act, KinaseGlo FLuc)
Clc1cccc(-n2ncc3c(Nc4ccc5c(c4)OCCO5)ncnc32)c1	FLuc counter 13µM (no result: ELG1 genotoxic, Rab9 prom act, NPC1 promoter act, SMN2 splice up, KinaseGlo FLuc)
O=C(NNC(=O)C1CC1)c1ccc(-c2ccccc2)cc1	none
O=c1/c(=C\c2cccnc2)sc2nc3ccccc3n12	ELG1 genotoxic inconclusive, SMN2 splice up inconclusive
COc1ccc(C(=O)Nn2cnc3scc(-c4cccs4)c3c2=O)c(O)c1	ELG1 genotoxic 7.31µM, Rab9 prom act 2.51µM, NPC1 promoter act 2.82µM, SMN2 splice up 12.6µM, FLuc counter 15.1µM
O=C(CCNc1ccccc1)c1ccc2c(c1)OCO2	ELG1 genotoxic inconclusive, Rab9 prom act 2.51µM, NPC1 promoter act 2.24µM, FLuc counter 4.78µM
N#Cc1cc([N+](=O)[O-])c2sc(C(N)=O)[n+]([O-])c2c1	none (no result: ELG1 genotoxic, SMN2 splice up, KinaseGlo FLuc, FLuc counter)
NS(=O)(=O)c1ccc(Nc2nc(-c3ccc(O)cc3O)cs2)cc1	ELG1 genotoxic inconclusive, FLuc counter inconclusive
Cc1cccc(CC(=O)Nc2cccc(-c3nc4cccnc4s3)c2)c1	none (no result: ELG1 genotoxic, Rab9 prom act, NPC1 promoter act, SMN2 splice up, KinaseGlo FLuc)
NC(=O)c1ccc(F)cc1	none
CN(C(=O)CSc1nc2ccccc2n1CC(=O)N(C)c1ccc(F)cc1)c1ccccc1	none (no result: ELG1 genotoxic, Rab9 prom act, NPC1 promoter act, SMN2 splice up, KinaseGlo FLuc)
CCc1ccc(-c2[nH]nc3nc(-c4cc(OC)ccc4OC)cc(C(=O)O)c23)cc1	FLuc counter 1.9µM (no result: ELG1 genotoxic, Rab9 prom act, NPC1 promoter act, SMN2 splice up, KinaseGlo FLuc)
O=C(Nc1ccccc1)c1cccc(-c2nnc(-c3ccccc3)o2)c1	ELG1 genotoxic inconclusive, Rab9 prom act 4µM, NPC1 promoter act 2µM, SMN2 splice up 1µM
CC(=O)Nc1nnc(SCC(=O)NC2CCCC2)s1	none (no result: SMN2 splice up, KinaseGlo FLuc)
COc1ccc(-c2cc(CCCC(=O)NCc3ccccn3)no2)cc1	FLuc counter 8.5µM
CC1=C(c2ccccc2)[N+](=O)C2(CCCC2)N1[O-]	none
O=C(Nc1ccncc1)c1ccc(Cl)cc1	FLuc counter inconclusive (no result: SMN2 splice up, KinaseGlo FLuc)
O=C(N/N=C/c1ccc2c(c1)OCO2)c1cccc(NC(=O)c2ccccc2Cl)c1	ELG1 genotoxic inconclusive, FLuc counter 2.7µM (no result: SMN2 splice up, KinaseGlo FLuc)
COc1cccc(CC(=O)Nc2ccc3nc(C)sc3c2)c1	FLuc counter 16.9µM
CCOC(=O)C1(Cc2ccc(OC)cc2)CCN(C(=O)c2cc3ccccc3[nH]2)CC1	FLuc counter 15µM
CC(C)(C)C(=O)Nc1ccc(-c2cnco2)cc1	FLuc counter 16.9µM (no result: SMN2 splice up, KinaseGlo FLuc)
O=C(COC(=O)c1ccccc1O)NNC(=O)c1ccc(Br)cc1	none (no result: SMN2 splice up, KinaseGlo FLuc)
O=C(NCc1ccccc1Cl)c1ccc2c(c1)N(Cc1ccccc1)C(=O)CS2	none (no result: ELG1 genotoxic, Rab9 prom act, NPC1 promoter act, SMN2 splice up, KinaseGlo FLuc)
CN1C(=O)/C(=N\OC(=O)c2cccc3ccccc23)c2ccccc21	FLuc counter 11µM
CCC(C)(C)c1ccc(Oc2ccc(N)cc2)cc1	FLuc counter inconclusive
O=C(CCc1ccccc1)NNC(=O)c1ccncc1	none (no result: Rab9 prom act, NPC1 promoter act, SMN2 splice up, KinaseGlo FLuc, FLuc counter)
CC(C)C[C@@H](CC(=O)N[C@@H](CCCN)CC(=O)N[C@@H]1CCNC[C@H]1C(=O)N[C@H](CC(=O)N[C@@H](CCC(=O)O)CC(=O)O)Cc1c[nH]c2ccccc12)NC(=O)[C@@H]1CCCC[C@H]1N	none (no result: ELG1 genotoxic, Rab9 prom act, NPC1 promoter act, FLuc counter)
Cc1ccc2nc(-c3ccc(N4C(=O)CC(N5CCN(CCO)CC5)C4=O)cc3)sc2c1 (stereo not given)	ELG1 genotoxic inconclusive, FLuc counter 8.49µM
Cc1ccc(-n2ncc3c(Nc4ccc5c(c4)OCCO5)ncnc32)cc1Cl	none (no result: ELG1 genotoxic, Rab9 prom act, NPC1 promoter act, SMN2 splice up, KinaseGlo FLuc)
Cc1ccc(C(=O)N2CCC(c3c[nH]c4ccccc34)(c3c[nH]c4ccccc34)CC2)cc1	none (no result: ELG1 genotoxic, Rab9 prom act, NPC1 promoter act, KinaseGlo FLuc)
O=C(NCc1ccccc1)C1CCCC1	none (no result: SMN2 splice up, KinaseGlo FLuc)
COc1ccc(C(=O)CSc2nnc(-c3ccc(C)cc3)o2)cc1	ELG1 genotoxic inconclusive
Cc1cc(/C=c2\sc3nc4ccccc4n3c2=O)c(C)n1-c1ccc(C(=O)O)cc1	NPC1 promoter act inconclusive, FLuc counter 15.1µM
COc1cc(OC)c(C(=O)N/N=C/c2ccoc2)cc1OC	ELG1 genotoxic inconclusive (no result: SMN2 splice up, KinaseGlo FLuc)
Cc1cccc(C(=O)Nc2nnc(-c3ccco3)o2)c1	none

Compound activity from PubChem.
